# Shown are actives, neighbours in structure and some others; about 4.5% of the full set was active somewhere.
# EBNA-1 inhibitor: blocks EBNA-1 binding to DNA | EBNA-1 DNA binding, fluorescence polarization | inhibition, % at 14.8 µM | 0.34% of 300,000 active | AID 1950; in the data active = inhibition above about 28%
# TPT1 inhibitor: blocks Candida albicans tRNA 2'-phosphotransferase; recombinant caTPT1, FP RNA substrate dephosphorylation; inhibition, % at 5 µM; 0.81% of 300,000 active; AID 1962;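 active = inhibition above the mean of all tested compounds plus 3 SD, set per screening campaign, cut at about 24% in these data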
# ZTA DNA inh: blocks Epstein-Barr virus ZTA, an EBNA-1 counter-screen; P03206; 0.15% of 320,000 active; AID 2234; ZTA-DNA binding, fluorescence polarization; inhibition, % at 11 µM; in the data active = inhibition above about 33%
# Target sequence (P03206 whole entry, looked up): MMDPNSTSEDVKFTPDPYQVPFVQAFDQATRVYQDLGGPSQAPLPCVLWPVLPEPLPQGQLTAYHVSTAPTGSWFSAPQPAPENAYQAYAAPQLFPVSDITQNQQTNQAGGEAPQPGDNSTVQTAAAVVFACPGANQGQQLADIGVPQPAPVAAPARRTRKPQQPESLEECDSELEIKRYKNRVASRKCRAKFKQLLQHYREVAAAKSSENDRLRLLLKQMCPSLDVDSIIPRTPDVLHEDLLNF
# dFosB act-1: mouse delta FosB homodimer activation; P13346; purified delta FosB, TAMRA-CDK5 oligo fluorescence polarization; percent of positive-control signal above neutral wells; activation, % at 25 µM; AID 493131; 0.99% of 340,000 active;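 active = mean activation above about 17%, with every replicate also reaching it, limit read from the data, passing the limit was not always enough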
# NR3A LBD binder: modulators (binders) of human NR3A ligand-binding domain | NR3A LBD differential scanning fluorimetry, Tm shift; 0% = protein alone, 100% = glycine-bound protein | Tm shift relative to glycine control, % at 25 µM | 2.5% of 340,000 active | AID 1259313;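 active = melting temperature shift of at least 10% of the positive control shift, at one fixed dose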
# Rpn11 block: Rpn11 (human) deubiquitinase inhibition | O00487 | human 26S proteasome, Ub4-pepOG fluorescence polarization; 20S core pre-blocked with epoxomicin | inhibition, % at 20 µM | 0.59% of 360,000 active | AID 588493;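 active = inhibition at 20 µM, scaled to each plate's controls, above about 33%, limit read from the data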
# Target sequence (O00487 whole entry, looked up): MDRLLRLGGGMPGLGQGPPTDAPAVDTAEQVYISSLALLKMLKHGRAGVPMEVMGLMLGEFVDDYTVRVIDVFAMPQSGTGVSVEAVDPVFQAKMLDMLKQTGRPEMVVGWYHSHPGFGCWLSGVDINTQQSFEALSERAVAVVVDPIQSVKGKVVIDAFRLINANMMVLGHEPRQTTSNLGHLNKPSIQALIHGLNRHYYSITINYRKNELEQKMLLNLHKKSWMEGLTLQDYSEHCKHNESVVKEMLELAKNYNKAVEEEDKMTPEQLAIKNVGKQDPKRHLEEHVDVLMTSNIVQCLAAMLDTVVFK
# dFosB act-2: activators of mouse delta FosB homodimer DNA binding. shares compounds with dFosB act-1. purified delta FosB, TAMRA-CDK5 oligo fluorescence polarization; normalised: neutral wells 0, positive control 100. activation, % at 24.9 µM. 2,400 tested, under 10 active. AID 588690;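 active = highest replicate activation at or above 34% and every replicate reaching that threshold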;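 also: higher polarization means more probe DNA bound by delta FosB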
# A number is an active result; i = inactive; nt = not tested or not shown.
SMILES,EBNA-1 inhibitor,TPT1 inhibitor,ZTA DNA inh,dFosB act-1,NR3A LBD binder,Rpn11 block,dFosB act-2
COc1ccc(/C=C2\SC(=O)N(CC(=O)Nc3ccc(F)cc3)C2=O)cc1O,i,i,i,18.9,i,i,i
CCN(CC)CCNC(=O)c1[nH]c2ccc(OCc3ccccc3)cc2c1C,i,i,i,i,i,i,nt
O=C(Cc1ccccc1)NC(NC(=S)Nc1cc(Cl)ccc1Cl)C(Cl)(Cl)Cl (stereo unspecified),i,i,i,22,16,i,i
Cc1ccc(NNC(=O)C(O)(c2cccc(C(F)(F)F)c2)c2cccc(C(F)(F)F)c2)cc1,i,i,i,77.1,25.8,i,i
CC(=O)Oc1ccc(C(=O)Nc2cccc(C(=O)c3cccc(NC(=O)c4ccc(OC(C)=O)cc4)c3)c2)cc1,i,i,i,57,i,i,i
CN(C)c1nc(NCc2ccccc2)nc(N/N=C/c2ccc3c(c2)OCO3)n1,i,i,i,58,i,i,i
Cc1c(C(=O)Nc2ccc(-c3nnc4n3CCCCC4)cc2)oc2c1ccc1ccccc12,i,i,i,32,i,i,i
O=C(NCc1ccccc1)Nc1cc(Cl)ccc1Cl,i,i,i,40,i,i,i
CN(CC(=O)Nc1ccc(Cl)c(C(F)(F)F)c1)C(=O)/C=C/c1cccs1,nt,nt,i,29,i,i,i
COc1ccccc1CCCNC(=O)C1CCC(=O)N(CCc2cccc(F)c2)C1 (stereo unspecified),i,i,i,i,i,i,nt
O=C(COC(=O)c1cccc(S(=O)(=O)N2CCCC2)c1)Nc1cccc(Br)c1,nt,nt,nt,nt,nt,i,nt
Cc1ccc(C(=O)OCC(=O)NC2CCCCC2)s1,i,i,i,i,i,i,nt
CC(C)CC(NC(=O)C(Cc1ccc(OCc2ccccc2)cc1)NC(=O)OC(C)(C)C)C(N)=O (stereo unspecified),i,i,i,29.8,i,i,i
Cn1cc(S(=O)(=O)Oc2ccccc2)c(=O)n(C)c1=O,i,i,i,i,i,i,nt
S=C(Nc1ccccc1)Nc1ccc(OCc2ccccc2)cc1,i,i,i,i,i,i,nt
O=C(Nc1ccccc1C(=O)O)c1ccc(CN2C(=O)c3ccccc3C2=O)cc1,i,i,i,i,i,i,nt
CC(=O)c1c(C)[nH]c(C(=O)OCc2c(F)cccc2Cl)c1C,i,i,i,21.5,i,i,i
CC(C)NC(=O)C1(C)CCN1C(=O)c1ccc(F)c(Cl)c1 (stereo unspecified),nt,nt,nt,nt,nt,i,nt
COC(=O)C(Cc1c[nH]c2ccccc12)NC(=O)c1cccc(S(=O)(=O)N2CCCCC2)c1 (stereo unspecified),nt,nt,i,i,i,i,nt
COc1cccc(-n2c(C)cc(/C=C3\C(=N)N4N=C(CC(=O)N5CCOCC5)SC4=NC3=O)c2C)c1,i,i,i,i,i,i,nt
COc1ccc(C)cc1Nc1nc(N)c2ccccc2n1,i,i,i,26.6,i,i,i
c1ccc(CSc2nnc(-c3c[nH]c4ccccc34)o2)cc1,i,i,i,20.0,i,i,i
Cc1nc(NC(=O)/C=C/c2ccccc2)sc1C(=O)Nc1ccc(Cl)cc1,i,i,i,30.6,37.6,i,i
CC(OC(=O)c1cc2ccccc2cc1O)C(=O)Nc1ccc(S(N)(=O)=O)cc1 (stereo unspecified),i,i,i,25,i,i,i
CN(C)C(CNC1CC(C)(C)NC(C)(C)C1)c1cccc(F)c1 (stereo unspecified),i,i,i,i,i,i,nt
SMILES,EBNA-1 inhibitor,TPT1 inhibitor,ZTA DNA inh,dFosB act-1,NR3A LBD binder,Rpn11 block,dFosB act-2
CCOC(=O)[C@H]1[C@H]2COc3ccc(OC)cc3[C@@H]2N2C(=O)[C@H](C)NC(=O)[C@@]12C,nt,nt,i,i,i,i,nt
CC1CCCC(C)N1CCCNC(=O)Cn1c(=O)c2cccn2c2cccnc21 (stereo unspecified),i,i,i,i,i,i,nt
O=C(COc1ccc(-c2ccccc2)cc1)N/N=C/c1ccccc1Br,i,i,i,i,i,i,nt
O=C(/C=C/c1ccccc1)NC(NC(=S)Nc1ccc(Cl)cc1)C(Cl)(Cl)Cl (stereo unspecified),i,i,i,23.9,24.6,i,i
O=C(/C=C/c1ccc(Cl)cc1)Nc1nccs1,nt,nt,nt,22.9,i,i,i
O=C(c1cnn(C(=O)COc2ccc(Cl)cc2)c1)c1ccccc1O,i,i,i,i,i,i,nt
CCOc1ccc(Oc2ccc(NC(=O)[C@@H](NC(N)=O)[C@@H](C)CC)cc2)cc1,i,i,i,30.7,i,i,i
NS(=O)(=O)c1ccc(NC(=S)NC(=O)/C=C/c2cccs2)cc1,i,i,i,26,i,i,i
CCc1ccc(NC(=O)CC2C(=O)N(c3ccc(C)cc3)C(=O)N2C2CC2)cc1 (stereo unspecified),i,i,i,i,i,i,nt
CCC(C)(C)C1CCC2(CC1)NC(=O)N(CC(=O)Nc1nc(-c3ccc(C)cc3)cs1)C2=O (stereo unspecified),i,i,i,34,i,i,i
CCNc1nc(OC)nc(N(OC)S(=O)(=O)c2ccc(C)cc2)n1,i,i,i,i,i,i,nt
CCOc1ccc(NC(=O)C(C)NC(=O)c2ccccc2Cl)cc1S(=O)(=O)N1CCCC1 (stereo unspecified),nt,nt,i,i,i,i,nt
COc1ccc(C2Nc3cccc(O)c3C(=O)N2Cc2ccccc2)cc1COc1ccc(NC(C)=O)cc1 (stereo unspecified),nt,nt,nt,nt,nt,i,nt
COc1ccc(N/C=C/C(=O)c2ccccc2)cc1,i,i,i,i,i,i,nt
O=C(NCc1csc2ccc(Cl)cc12)Nc1cccc2ccccc12,i,i,i,44,i,i,i
CCCCc1nnc(NC(=O)CCS(=O)(=O)c2ccc(Cl)cc2)s1,nt,nt,i,24,i,i,i
Cc1ccccc1C(=O)Nc1nnc(CC(=O)N/N=C/c2ccco2)s1,i,i,i,39.6,i,i,i
Cc1cc(C)c(OCC(=O)OCC(=O)N2c3ccccc3CC2C)c(C)c1 (stereo unspecified),i,i,i,i,i,i,nt
O=C(Nc1cccnc1)c1cc(-c2ccc(Cl)cc2Cl)on1,i,i,i,62.0,i,i,i
CN(Cc1cccnc1)Cc1cn(Cc2ccccc2)nc1-c1ccc2c(c1)OCO2,i,i,i,i,i,i,nt
O=C(NCc1ccccn1)c1ccc2c(=O)n3nc(Nc4ccccc4)sc3nc2c1,i,i,i,26.8,i,i,i
